Assay results published in PubChem BioAssay.
Unmarked numbers belong to inactive results. For some assays here: Entries with a potency or affinity are not part of this list. Calls of active or inactive are those of the source. Unless noted, how the calls were made is not given here.

Key:
[1] = antimalarial activity against Dd2 strain (AID 2302;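 active means growth inhibition above 50% at the single 2 µM test dose, taken to imply half-maximal potency below 2 µM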;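 further: 0% = DMSO untreated growth and 100% = chloroquine plus artemisinin killed control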); conditions: P. falciparum Dd2 in RBCs, LDH growth readout, 72 h; at 2 µM; stronger effect = higher value
[2] = human hepatoma cell viability loss – ATP luminescence, cytotoxicity control for P. falciparum antimalarial project, primary screen (AID 2303;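 active means inhibition above 50%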;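 further: 0% = DMSO wells and 100% = digitonin-killed cells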); conditions: HepG2 viability, 24-48 h, at 10 µM, stronger effect = higher value
[3] = molecular target: L-lactate dehydrogenase (Plasmodium falciparum (isolate CDC / Honduras)) (UniProt Q27743); assay: PfLDH activity inhibition – cell lysate, 3D7 strain, counter-screen for P. falciparum growth inhibition project (AID 2304);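 further: 0% = vehicle and 100% = reference inhibitor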; conditions: P. falciparum 3D7 crude extract, LDH APAD/NBT absorbance; at 2 µM; stronger effect = higher value
[4] = inhibition of 3D7 malaria parasite growth – strain 3D7 (AID 2306);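 further: 0% = DMSO wells and 100% = chloroquine plus artemisinin control wells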; conditions: P. falciparum 3D7 erythrocytic growth, LDH absorbance, 72 h; at 2 µM; stronger effect = higher value
[5] = molecular target: Calcium-dependent protein kinase 1 (Plasmodium falciparum (isolate 3D7)) (UniProt P62344); assay: PfCDPK1 kinase inhibitors, biochemical, TCAMS library (AID 1159585; cut-off not given, nearly all actives have IC50 up to about 0.98 µM;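 further: inhibitors leave more ATP so luminescence rises with inhibition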); conditions: recombinant PfCDPK1, Kinase-Glo ATP depletion luminescence
[6] = molecular target: Plasmodium falciparum protein kinase 6 (PK6, PF3D7_1337100) (UniProt Q8IDW1); assay: PfPK6 kinase inhibitors, biochemical, TCAMS library (AID 1159586); conditions: recombinant PfPK6, Kinase-Glo ATP depletion luminescence
[7] = molecular target: Protein kinase 7 (PK7), Plasmodium falciparum 3D7 (PF3D7_0213400) (UniProt Q7YTF7); assay: inhibition of Plasmodium PK7 catalytic activity – biochemical, TCAMS antimalarial set, Kinase-Glo luminescence (AID 1159587); conditions: recombinant PfPK7, Kinase-Glo ATP depletion luminescence
[8] = molecular target: Calcium-dependent protein kinase 4 (Plasmodium falciparum (isolate 3D7)) (UniProt Q8IBS5); assay: PfCDPK4 kinase inhibitors, biochemical, TCAMS library (AID 1159588; cut-off not given, nearly all actives have IC50 up to about 0.91 µM); conditions: recombinant PfCDPK4, Kinase-Glo ATP depletion luminescence
Chain of Calcium-dependent protein kinase 4 (Plasmodium falciparum (isolate 3D7)) (Q8IBS5 whole entry, looked up): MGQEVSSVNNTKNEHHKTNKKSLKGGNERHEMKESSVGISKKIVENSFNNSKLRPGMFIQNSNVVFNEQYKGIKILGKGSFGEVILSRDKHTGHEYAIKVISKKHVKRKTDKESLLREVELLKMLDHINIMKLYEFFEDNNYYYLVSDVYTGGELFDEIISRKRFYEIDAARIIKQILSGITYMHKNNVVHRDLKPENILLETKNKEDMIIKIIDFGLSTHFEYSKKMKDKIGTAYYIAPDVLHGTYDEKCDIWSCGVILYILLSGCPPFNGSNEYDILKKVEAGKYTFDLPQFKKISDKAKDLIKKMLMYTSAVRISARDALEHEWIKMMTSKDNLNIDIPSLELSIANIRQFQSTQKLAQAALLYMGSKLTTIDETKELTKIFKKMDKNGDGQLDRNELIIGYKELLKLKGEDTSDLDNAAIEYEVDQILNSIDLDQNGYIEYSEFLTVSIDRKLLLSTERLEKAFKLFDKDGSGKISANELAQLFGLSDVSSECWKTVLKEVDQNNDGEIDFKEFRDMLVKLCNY

Chain of L-lactate dehydrogenase (Plasmodium falciparum (isolate CDC / Honduras)) (Q27743 whole entry, looked up): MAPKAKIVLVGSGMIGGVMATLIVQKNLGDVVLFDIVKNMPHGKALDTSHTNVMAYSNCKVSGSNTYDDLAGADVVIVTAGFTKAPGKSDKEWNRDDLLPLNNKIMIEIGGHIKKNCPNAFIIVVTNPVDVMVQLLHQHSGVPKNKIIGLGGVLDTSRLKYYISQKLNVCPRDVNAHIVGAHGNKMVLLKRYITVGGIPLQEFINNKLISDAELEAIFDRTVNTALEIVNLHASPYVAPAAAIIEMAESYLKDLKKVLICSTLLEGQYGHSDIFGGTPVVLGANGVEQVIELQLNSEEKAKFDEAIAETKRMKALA
Chain of Protein kinase 7 (PK7), Plasmodium falciparum 3D7 (PF3D7_0213400) (Q7YTF7 1-343): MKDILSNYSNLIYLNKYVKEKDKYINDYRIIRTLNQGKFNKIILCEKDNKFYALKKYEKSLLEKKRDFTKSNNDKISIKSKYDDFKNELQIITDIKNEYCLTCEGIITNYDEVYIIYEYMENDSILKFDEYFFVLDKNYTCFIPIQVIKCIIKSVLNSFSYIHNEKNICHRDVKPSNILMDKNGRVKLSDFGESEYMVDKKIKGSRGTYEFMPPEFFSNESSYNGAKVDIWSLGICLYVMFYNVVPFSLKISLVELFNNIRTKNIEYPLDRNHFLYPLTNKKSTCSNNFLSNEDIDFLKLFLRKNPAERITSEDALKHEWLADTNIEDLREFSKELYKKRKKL
Chain of Plasmodium falciparum protein kinase 6 (PK6, PF3D7_1337100) (Q8IDW1 1-305): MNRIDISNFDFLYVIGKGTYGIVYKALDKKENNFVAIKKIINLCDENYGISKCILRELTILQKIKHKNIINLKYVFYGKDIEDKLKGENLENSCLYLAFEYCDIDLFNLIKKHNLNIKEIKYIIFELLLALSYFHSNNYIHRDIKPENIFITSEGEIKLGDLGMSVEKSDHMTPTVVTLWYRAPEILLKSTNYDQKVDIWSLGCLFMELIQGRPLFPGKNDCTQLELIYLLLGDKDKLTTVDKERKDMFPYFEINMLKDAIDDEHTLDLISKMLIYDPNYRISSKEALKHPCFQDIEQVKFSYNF
Chain of Calcium-dependent protein kinase 1 (Plasmodium falciparum (isolate 3D7)) (P62344 whole entry, looked up): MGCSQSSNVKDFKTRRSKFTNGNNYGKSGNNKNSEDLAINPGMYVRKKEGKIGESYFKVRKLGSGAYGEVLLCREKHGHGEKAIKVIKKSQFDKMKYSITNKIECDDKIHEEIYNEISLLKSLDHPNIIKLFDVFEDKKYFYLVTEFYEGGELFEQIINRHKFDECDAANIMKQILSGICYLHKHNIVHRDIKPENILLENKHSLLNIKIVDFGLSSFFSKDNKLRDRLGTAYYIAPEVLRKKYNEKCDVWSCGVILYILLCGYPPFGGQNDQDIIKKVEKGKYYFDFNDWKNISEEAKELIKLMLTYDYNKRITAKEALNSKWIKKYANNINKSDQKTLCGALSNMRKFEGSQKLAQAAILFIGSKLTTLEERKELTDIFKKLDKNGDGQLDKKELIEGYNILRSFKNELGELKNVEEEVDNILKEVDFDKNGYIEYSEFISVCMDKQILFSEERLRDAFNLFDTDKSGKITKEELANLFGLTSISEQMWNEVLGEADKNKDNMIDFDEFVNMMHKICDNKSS

CCNC(C)(C)CN(Cc1ccc(-c2ccc(C(F)(F)F)cc2)cc1)C(=O)Cn1c(SCc2ccc(F)cc2)nc(=O)c2c1CCC2
growth inhibition [1]: 94% (active)
inhibition [2]: 99% (active)
inhibition [3]: 2%
growth inhibition [4]: 95% (active)
outcome [5]: inactive
outcome [6]: inactive
outcome [7]: inactive
outcome [8]: inactive

Fc1ccc(Nc2ccnc3cc(-c4cccc(CNCCN5CCOCC5)c4)ccc23)c(Cl)c1
growth inhibition [1]: 99% (active)
inhibition [2]: 26%
inhibition [3]: -1%
growth inhibition [4]: 100% (active)
outcome [5]: inactive
outcome [6]: inactive
outcome [7]: inactive
outcome [8]: inactive

CC1(C)N=C(N)N=C(N)N1OCCSCc1cc(Cl)sc1Cl
growth inhibition [1]: 72% (active)
inhibition [2]: 70% (active)
inhibition [3]: -2%
growth inhibition [4]: 93% (active)
outcome [5]: inactive
outcome [6]: inactive
outcome [7]: inactive
outcome [8]: inactive

CCOC(=O)c1ccc(OCc2ccc(-c3ccccc3)cc2)cc1
growth inhibition [1]: -1%
inhibition [2]: 18%
inhibition [3]: 3%
growth inhibition [4]: 96% (active)
outcome [5]: inactive
outcome [6]: inactive
outcome [7]: inactive
outcome [8]: inactive

Cc1cc(NCCC(=O)NCCOc2ccccc2)nc(NCCc2ccccc2)n1
growth inhibition [1]: 9%
inhibition [2]: -6%
inhibition [3]: -1%
growth inhibition [4]: 99% (active)
outcome [5]: inactive
outcome [6]: inactive
outcome [7]: inactive
outcome [8]: inactive

COc1cc2c(cc1C(F)(F)F)N(C(=O)Nc1cc(F)cc(-c3cncnc3)c1)CC2
growth inhibition [1]: 52% (active)
inhibition [2]: 15%
inhibition [3]: -5%
growth inhibition [4]: 97% (active)
outcome [5]: inactive
outcome [6]: inactive
outcome [7]: inactive
outcome [8]: inactive

CCCCCCCn1c(=N)n(CC(O)c2ccc(Cl)c(Cl)c2)c2ccccc21 (stereo not given)
growth inhibition [1]: 100% (active)
inhibition [2]: 99% (active)
inhibition [3]: 2%
growth inhibition [4]: 98% (active)
outcome [5]: inactive
outcome [6]: inactive
outcome [7]: inactive
outcome [8]: inactive

FC(F)(F)c1ccc2nccc(NN=Cc3cccc(Cl)c3)c2c1
growth inhibition [1]: 2%
inhibition [2]: -3%
inhibition [3]: -8%
growth inhibition [4]: 97% (active)
outcome [5]: inactive
outcome [6]: inactive
outcome [7]: inactive
outcome [8]: inactive

COc1cc(Cc2c(C)nc3nc(N)nc(N)c3c2C)c(Br)c(OC)c1OC
growth inhibition [1]: -2%
inhibition [2]: 44%
inhibition [3]: 0%
growth inhibition [4]: 93% (active)
outcome [5]: inactive
outcome [6]: inactive
outcome [7]: inactive
outcome [8]: inactive

CCOc1ccc(C(Cc2ccccc2)NC(=O)c2cccnc2)cc1OCC (stereo not given)
growth inhibition [1]: 98% (active)
inhibition [2]: -21%
inhibition [3]: 5%
growth inhibition [4]: 100% (active)
outcome [5]: inactive
outcome [6]: inactive
outcome [7]: inactive
outcome [8]: inactive

CCCN(CC1CC1)c1ncc(-c2cccc(CNCc3ccccc3O)c2)cn1
growth inhibition [1]: 98% (active)
inhibition [2]: 15%
inhibition [3]: -8%
growth inhibition [4]: 97% (active)
outcome [5]: inactive
outcome [6]: inactive
outcome [7]: inactive
outcome [8]: inactive

CNS(=O)(=O)Cc1ccc(Nc2nccc(Nc3cccc4c3cnn4C(=O)Nc3ccccc3)n2)cc1
growth inhibition [1]: 5%
inhibition [2]: 45%
inhibition [3]: 1%
growth inhibition [4]: 89% (active)
outcome [5]: inactive
outcome [6]: inactive
outcome [7]: inactive
outcome [8]: inactive

CC(=O)Nc1nc(C(=O)Nc2cccc(-c3ccc(-c4nc5ccc(F)cc5[nH]4)cc3)c2)cs1
growth inhibition [1]: 32%
inhibition [2]: 54% (active)
inhibition [3]: -4%
growth inhibition [4]: 101% (active)
outcome [5]: inactive
outcome [6]: inactive
outcome [7]: inactive
outcome [8]: inactive

COc1ccc(-c2nc3nc4ccccc4cc3[nH]2)c(OCC(O)CNC(C)C)c1 (stereo not given)
growth inhibition [1]: 96% (active)
inhibition [2]: 19%
inhibition [3]: -1%
growth inhibition [4]: 98% (active)
outcome [5]: inactive
outcome [6]: inactive
outcome [7]: inactive
outcome [8]: inactive

CN(Cc1ccc(NC(=O)NC2CCN(C(=O)/C=C/c3ccc(Cl)c(Cl)c3)CC2)cc1)C1CCOCC1
growth inhibition [1]: 14%
inhibition [2]: 9%
inhibition [3]: 5%
growth inhibition [4]: 96% (active)
outcome [5]: inactive
outcome [6]: inactive
outcome [7]: inactive
outcome [8]: inactive

CN(C)CCOc1ccc2c(c1)OC(C)(C)C=C2c1cccc2ccccc12
growth inhibition [1]: 48%
inhibition [2]: 66% (active)
inhibition [3]: -2%
growth inhibition [4]: 95% (active)
outcome [5]: inactive
outcome [6]: inactive
outcome [7]: inactive
outcome [8]: inactive

FC(F)(F)c1ccc2nc(-c3cccc(-c4ccc(CNCC5CCCO5)cc4)c3)[nH]c2c1 (stereo not given)
growth inhibition [1]: 99% (active)
inhibition [2]: 29%
inhibition [3]: -7%
growth inhibition [4]: 99% (active)
outcome [5]: inactive
outcome [6]: inactive
outcome [7]: inactive
outcome [8]: inactive

CS(=O)(=O)N1CC2(CCN(CCC(NC(=S)Nc3ccccc3)c3ccc(Cl)c(Cl)c3)CC2)c2ccccc21 (stereo not given)
growth inhibition [1]: 80% (active)
inhibition [2]: 24%
inhibition [3]: -1%
growth inhibition [4]: 98% (active)
outcome [5]: inactive
outcome [6]: inactive
outcome [7]: inactive
outcome [8]: inactive

COc1ccc2c(=O)c(-c3ccc(OC(F)(F)F)cc3)c(C)[nH]c2c1
growth inhibition [1]: 96% (active)
inhibition [2]: 0%
inhibition [3]: -3%
growth inhibition [4]: 97% (active)
outcome [5]: inactive
outcome [6]: inactive
outcome [7]: inactive
outcome [8]: inactive

CS(=O)(=O)Nc1ccc2[nH]cc(C3CCN(CC(O)C4CCN(C(=O)/C=C/c5ccc(Cl)c(Cl)c5)CC4)CC3)c2c1 (stereo not given)
growth inhibition [1]: -10%
inhibition [2]: 28%
inhibition [3]: -3%
growth inhibition [4]: 101% (active)
outcome [5]: inactive
outcome [6]: inactive
outcome [7]: inactive
outcome [8]: inactive

CC(C)CNCc1ccc(OCc2cccc(COc3ccc(CNCC(C)C)cc3I)c2)c(I)c1
growth inhibition [1]: 84% (active)
inhibition [2]: 23%
inhibition [3]: -4%
growth inhibition [4]: 98% (active)
outcome [5]: inactive
outcome [6]: inactive
outcome [7]: inactive
outcome [8]: inactive

Cc1c(Cl)cccc1S(=O)(=O)Nc1ccc(CCN2CCC(N)CC2)cc1
growth inhibition [1]: 4%
inhibition [2]: 23%
inhibition [3]: 0%
growth inhibition [4]: 90% (active)
outcome [5]: inactive
outcome [6]: inactive
outcome [7]: inactive
outcome [8]: inactive

COc1cc2c(cc1OC)CC(NCCCCCCNCCc1ccc(Cl)cc1)CC2 (stereo not given)
growth inhibition [1]: -1%
inhibition [2]: 50% (active)
inhibition [3]: 1%
growth inhibition [4]: 98% (active)
outcome [5]: inactive
outcome [6]: inactive
outcome [7]: inactive
outcome [8]: inactive

Cc1cc(NCCC(=O)Nc2ccccc2)nc(NCCOc2ccccc2)n1
growth inhibition [1]: 9%
inhibition [2]: 5%
inhibition [3]: 0%
growth inhibition [4]: 100% (active)
outcome [5]: inactive
outcome [6]: inactive
outcome [7]: inactive
outcome [8]: inactive

CCC(C)c1ccc(NC(=O)c2ccc(S(=O)(=O)Nc3ccc(OC)c(N4CCN(CC5CC5)CC4)c3)cc2)cc1 (stereo not given)
growth inhibition [1]: 17%
inhibition [2]: 24%
inhibition [3]: -2%
growth inhibition [4]: 94% (active)
outcome [5]: inactive
outcome [6]: inactive
outcome [7]: inactive
outcome [8]: inactive

CN(CCCCCNC(=O)/C=C/c1ccc(Cl)c(Cl)c1)CCc1c[nH]c2ccccc12
growth inhibition [1]: 18%
inhibition [2]: 40%
inhibition [3]: 2%
growth inhibition [4]: 91% (active)
outcome [5]: inactive
outcome [6]: inactive
outcome [7]: inactive
outcome [8]: inactive

CNS(=O)(=O)c1ccc2c(c1)nc(C1CCN(CC3CCC(NC(=O)/C=C/c4ccc(Cl)c(Cl)c4)CC3)CC1)n2C (stereo not given)
growth inhibition [1]: 96% (active)
inhibition [2]: 5%
inhibition [3]: -2%
growth inhibition [4]: 102% (active)
outcome [5]: inactive
outcome [6]: inactive
outcome [7]: inactive
outcome [8]: inactive

COc1c(Br)cc(Br)cc1-c1ccc(CN2C3CCCC2CCC3)[nH]1
growth inhibition [1]: 83% (active)
inhibition [2]: 42%
inhibition [3]: 3%
growth inhibition [4]: 88% (active)
outcome [5]: inactive
outcome [6]: inactive
outcome [7]: inactive
outcome [8]: inactive

O=C(Nc1ccc2c(c1)CCCN2S(=O)(=O)c1cccs1)c1cc([N+](=O)[O-])ccc1Cl
growth inhibition [1]: 95% (active)
inhibition [2]: 29%
inhibition [3]: 3%
growth inhibition [4]: 93% (active)
outcome [5]: inactive
outcome [6]: inactive
outcome [7]: inactive
outcome [8]: inactive

Cc1ccc(NS(=O)(=O)c2cccs2)cc1-c1cccc(C(=O)Nc2ccc(F)cc2)c1
growth inhibition [1]: 100% (active)
inhibition [2]: 38%
inhibition [3]: 0%
growth inhibition [4]: 99% (active)
outcome [5]: inactive
outcome [6]: inactive
outcome [7]: inactive
outcome [8]: inactive

Cc1cccc2[nH]c(-c3cccc(-c4ccc(NC(=O)CCc5cnc[nH]5)cc4)c3)nc12
growth inhibition [1]: 92% (active)
inhibition [2]: 3%
inhibition [3]: 6%
growth inhibition [4]: 102% (active)
outcome [5]: inactive
outcome [6]: inactive
outcome [7]: inactive
outcome [8]: inactive

C[C@@H](CC1CCCCC1)OC(=O)N(C)[C@H]1CCN(C#N)C1
growth inhibition [1]: 62% (active)
inhibition [2]: 4%
inhibition [3]: -6%
growth inhibition [4]: 84% (active)
outcome [5]: inactive
outcome [6]: inactive
outcome [7]: inactive
outcome [8]: inactive

CN1CCN(c2ccnc3cc4c(cc23)N(Cc2ccccc2)CC4)CC1
growth inhibition [1]: 27%
inhibition [2]: -2%
inhibition [3]: -3%
growth inhibition [4]: 94% (active)
outcome [5]: inactive
outcome [6]: inactive
outcome [7]: inactive
outcome [8]: inactive

COc1ccc(CCn2c(=N)c(C(=O)NCc3ccccc3)cc3c(=O)n4ccccc4nc32)cc1
growth inhibition [1]: 18%
inhibition [2]: 14%
inhibition [3]: -1%
growth inhibition [4]: 100% (active)
outcome [5]: inactive
outcome [6]: inactive
outcome [7]: inactive
outcome [8]: inactive

CN(CCCN(C)c1cc(NC(=O)c2ccc(F)cc2)ccn1)Cc1cccc(O)c1
growth inhibition [1]: 0%
inhibition [2]: 2%
inhibition [3]: 1%
growth inhibition [4]: 90% (active)
outcome [5]: inactive
outcome [6]: inactive
outcome [7]: inactive
outcome [8]: inactive

Cc1nnc2c(NC(=O)NC3CCCC3)cc3cc(-c4ccc(CN(C)C)cc4)ccc3n12
growth inhibition [1]: 37%
inhibition [2]: 100% (active)
inhibition [3]: -2%
growth inhibition [4]: 100% (active)
outcome [5]: inactive
outcome [6]: inactive
outcome [7]: inactive
outcome [8]: inactive

CC(C)CCn1c(Sc2ccc(C#N)c([N+](=O)[O-])c2)nnc1-c1ccccc1Cl
growth inhibition [1]: 38%
inhibition [2]: 20%
inhibition [3]: 3%
growth inhibition [4]: 93% (active)
outcome [5]: inactive
outcome [6]: inactive
outcome [7]: inactive
outcome [8]: inactive

N#Cc1ccc(/C=C/C(=O)NCCCCCN2CCCN(C(=O)Nc3ccc(Cl)c(C(F)(F)F)c3)CC2)cc1
growth inhibition [1]: 13%
inhibition [2]: 28%
inhibition [3]: 0%
growth inhibition [4]: 98% (active)
outcome [5]: inactive
outcome [6]: inactive
outcome [7]: inactive
outcome [8]: inactive

CC(CN1CCN(C)CC1)C(=O)Nc1cccc(-c2cccc(-c3nc4ccc(F)cc4[nH]3)c2)c1 (stereo not given)
growth inhibition [1]: 78% (active)
inhibition [2]: 23%
inhibition [3]: -2%
growth inhibition [4]: 101% (active)
outcome [5]: inactive
outcome [6]: inactive
outcome [7]: inactive
outcome [8]: inactive

COc1ccc(CNC(=O)NC2CCN(c3ccnc(Nc4ccc(F)cc4)n3)CC2)cc1
growth inhibition [1]: 4%
inhibition [2]: 16%
inhibition [3]: -6%
growth inhibition [4]: 87% (active)
outcome [5]: inactive
outcome [6]: inactive
outcome [7]: inactive
outcome [8]: inactive
